Consider 54 compounds from PubChem BioAssay AID686978 (National Center for Advancing Translational Sciences (NCATS), 2013).

About 64,000 (15%) of roughly 420,000 compounds were called active. Inconclusive results (about 27%) are left out. These entries were drawn from the full list. A number with no mark means an inactive call. Calls follow the shape of the dose curve; as a rule, active = well fitted inhibition curve with a large enough effect; inconclusive = small, poorly fitted or top-dose-only effect; inactive = flat fitted curve, though single readings scatter.
% is scaled to controls: 0 for no effect and ±100 for the full control effect; potency is read from the fitted curve at half-maximal effect.

A short description of this assay: qHTS for Inhibitors of human tyrosyl-DNA phosphodiesterase 1 (TDP1): qHTS in cells in absence of CPT. Also: nearly all actives have a fitted effect of over 55% in size. Particulars: DT40 Tdp1-/- hTDP1 cells, no CPT, ATP luminescence, 48 h; activity change, negative = growth inhibition: at 46.2 µM (top of the series). In outline:
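Stably hTDP1-transfected Tdp1-null chicken DT40 cells were treated with library compounds minus camptothecin and grown for at least 48 hr at 37 °C, after which cellular ATP was quantified by luminescence.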
(In general: In qHTS, concentration-response curves come from the screen itself.)
`Cc1ccc(C)c(N2CCN(S(=O)(=O)c3ccc4c(c3)oc(=O)n4C)CC2)c1`: the “activity change, negative = growth inhibition” value is -8.78%.
`Cc1cc(Br)ccc1SCC(=O)OCC(=O)NCc1ccc2c(c1)OCO2`: the “activity change, negative = growth inhibition” value was 6.68%.
Same read-out and setting: then `COc1cc(Cl)c(S(=O)(=O)N2CCN(Cc3ccc4c(c3)OCO4)CC2)cc1Cl`, with -6.7%; and `CC(C)C(=O)Nc1ccc2c3c(cccc13)CC2`, with -15.8%.
As for `CCNC(=O)N1CCCC(C(=O)c2ccc(-c3ccccc3)cc2)C1` (centres undefined), the Potency is 9.2 µM (active).
Regarding `CS(=O)(=O)N(Cc1ccccc1)c1ccc(C(=O)NN=C2CCCCCC2)cc1`, the “activity change, negative = growth inhibition” value was -12%.
Same read-out and setting: then `COc1ccc(CCNS(=O)(=O)c2cn(C)nc2C)cc1`, with 21.6%; and `O=C(CC1SCCNC1=O)Nc1ccc(Cl)c(Cl)c1` (centres undefined), with 6.06%.
Still for that read-out and setting: the same measure for `COCCCNC(=O)CNC(=S)N(Cc1cc(OC)c(OC)c(OC)c1)C1CCCC1`: 7.92%.
Still for that read-out and setting: the same measure for `O=C1c2ccccc2C(O)N1Cc1ccccc1Cl` (centres undefined): -7.23%.
For `CC(CNS(=O)(=O)c1ccc(Br)cc1)CN(C)C` (centres undefined), the “activity change, negative = growth inhibition” value was -28.4%.
Take `Cc1cc(C(=O)Nc2cccc(C(F)(F)F)c2)c2c(C)nn(-c3cccc(F)c3)c2n1`: the Potency was 23.1 µM (active).
Consider `O=S(=O)(NC1CC1)c1ccc(F)c(F)c1`, for which the “activity change, negative = growth inhibition” value was -10.3%.
The same measure, in the same setting: the same measure for `O=C(O)c1ccc(/C=N/NC(=O)c2ccc(Br)cc2)cc1`: -10%; for `Cc1cc(S(=O)(=O)N2CCOCC2)ccc1OCC(=O)N1CCOCC1`: -12.2%; for `COc1ccc(CCNC(=O)CCc2ccccc2O)cc1OC`: -27.5%.
Still for that read-out and setting: then `COc1ccc(NC2CC(=O)N(C)C2=O)cc1` (centres undefined), with -6.54%.
Still for that read-out and setting: the same measure for `CCOC(=O)CSc1nnc(NC(=O)c2cccc(S(=O)(=O)N3CCCC3)c2)s1`: 13.6%; for `CCN(CC)S(=O)(=O)c1ccc(NC(=O)c2cnc(C)cn2)cc1`: 3.23%; for `COC(=O)c1sc(C(F)(F)F)c(-c2ccccc2)c1S(=O)(=O)N(C)C`: -2.69%.
Turning to `Nc1nc2c(ncn2[C@@H]2O[C@H](CNS(=O)(=O)N3CCc4ccccc4C3)[C@@H](O)[C@H]2O)c(=O)[nH]1`, the “activity change, negative = growth inhibition” value is 11.3%.
On the same count and under the same terms, the same measure for `COc1ccc(Cc2nnc(NS(=O)(=O)Cc3ccccc3)s2)cc1`: 6.02%.
Regarding `Fc1ccc(CNCc2ccc(Br)cc2)cc1`, the “activity change, negative = growth inhibition” value is -29.2%.
Turning to `COC(=O)c1c(-c2cccs2)csc1NC(=O)CSc1ncnc2sc(C)c(C)c12`, the Potency is 20.6 µM (active).
In the case of `CC(C)c1ccc(C2C(C#N)=C(N)Oc3c2oc(CO)cc3=O)cc1` (centres undefined), the “activity change, negative = growth inhibition” value is -11.5%.
In the case of `O=C(NNC(=O)c1csc(-c2cccnc2)n1)Nc1ccc(Cl)cc1`, the “activity change, negative = growth inhibition” value was -26.1%.
In the case of `Cc1cn(C)c(CC(=O)NCc2ccccc2)c1C(=O)O`, the “activity change, negative = growth inhibition” value is 10%.
`COc1cc(C(=O)Nn2c(O)c(C3=c4ccccc4=NC3=O)sc2=S)ccc1O`: the “activity change, negative = growth inhibition” value was -4.32%.
For `COc1ccc(C(CC(=O)O)NC(=O)Cc2ccccc2)cc1` (centres undefined), the “activity change, negative = growth inhibition” value is -1.16%.
In the case of `CCOc1cccc(/C=N/NC(=S)NCCN2CCOCC2)c1O`, the Potency was 2.91 µM (active).
For the compound `Cc1nn(Cc2ccccc2)c2c1C(c1ccccc1)C(C#N)=C(N)O2` (centres undefined), the Potency is 25.9 µM (active).
Regarding `COc1ccc(-c2cc(NC(C)=O)c3ncc(-c4cc(OC)c(OC)c(OC)c4)n3c2)cn1`, the Potency is 2.91 µM (active).
As for `Cn1c(=O)c(=O)n(C)c2cc(S(=O)(=O)CCC(=O)N3CCCCC3)ccc21`, the “activity change, negative = growth inhibition” value is -4.15%.
On the same count and under the same terms, the same measure for `COc1ccc(CNC(=O)[C@H](Cc2c[nH]c3ccccc23)NC(C)=O)cc1OC`: -6.89%.
For `COc1ccc(C(=O)n2nc(C)c(Br)c2C)cc1OC`, the “activity change, negative = growth inhibition” value was -0.43%.
The same measure, in the same setting: then `CC(=O)c1ccc(S(=O)(=O)N2CCN(C(=O)/C=C/c3ccc4ccccc4n3)CC2)cc1`, with -17.9%.
The same measure, in the same setting: then `C[C@H](CO)N1C[C@H](C)[C@@H](CN(C)C(=O)Nc2ccc3c(c2)OCO3)Oc2c(cccc2N(C)C)C1=O`, with -12.8%; and `CC1CCCN(S(=O)(=O)c2ccc3[nH]c(=O)cc(C(=O)NCCc4ccc(Cl)cc4)c3c2)C1` (centres undefined), with 3.52%; and `Cc1nc(N)sc1-c1ccccc1`, with -23.1%.
The same measure, in the same setting: the same measure for `S=C(NCc1ccco1)Nc1ccc2c(c1)OCCO2`: -15.8%.
Turning to `CC1C(=O)N(Cc2cn(Cc3ccco3)nn2)CCS(=O)(=O)N1Cc1ccc(-c2cccc(CO)c2)cc1` (centres undefined), the Potency was 9.2 µM (active).
With `O=S(=O)(c1cnccc1N1CCN(/N=C/c2ccc(Br)cc2)CC1)N1CCCCC1`, the Potency was 18.4 µM (active).
With `COc1cc(CNCc2cccs2)cc(Br)c1OC`, the “activity change, negative = growth inhibition” value is -18.6%.
On the same count and under the same terms, then `O=c1c(-c2cc(F)cc(F)c2)nc2cnc(Oc3ccccc3)nc2n1C[C@H]1CCCO1`, with -3.79%.
For the compound `COc1ccc(NS(=O)(=O)c2cc(NC(=O)/C=C/c3cc(OC)c(OC)c(OC)c3)ccc2N2CCCCC2)cc1`, the “activity change, negative = growth inhibition” value was -18.2%.
The same measure, in the same setting: then `Cc1ccc(OCC(=O)OCc2cc(=O)n3nc(C4CC4)sc3n2)cc1C`, with 0.484%; and `O=C(NCCOc1ccccc1)c1ccccc1F`, with 6.64%.
As for `Cc1cccc(C(=O)N2CCC(c3nc4ccccc4s3)CC2)c1`, the “activity change, negative = growth inhibition” value was -23.4%.
For `C#CCN(C[C@@H]1[C@@H](OC(=O)NC2CC2)[C@@H](OC(=O)NC2CC2)Cn2c(=O)ccc(=O)n21)S(=O)(=O)c1ccc(C)cc1`, the Potency is 14.6 µM (active).
For the compound `O=C(NCCN=C1NS(=O)(=O)c2ccccc21)c1ccc(S(=O)(=O)N2CCOCC2)cc1`, the “activity change, negative = growth inhibition” value was -8%.
The same measure, in the same setting: the same measure for `COC(=O)c1[nH]c2ccccc2c1NS(=O)(=O)c1ccc(OC)cc1OC`: 1.01%.
On to `CC(C)C(=O)N1c2ccccc2NC2=C(C(=O)CCC2)C1c1ccc(N(C)C)cc1` (centres undefined), for which the “activity change, negative = growth inhibition” value was -9.38%.
As for `CCOc1ncccc1C(=O)N(C)CC(=O)Nc1ccc(F)cc1`, the “activity change, negative = growth inhibition” value was -0.0857%.
As to `CN(C(=O)COc1nnc(-c2cccs2)c(-c2cccs2)n1)c1ccccc1`, the Potency was 18.4 µM (active).
